# DT40 TDP1 no CPT = qHTS for Inhibitors of human tyrosyl-DNA phosphodiesterase 1 (TDP1): qHTS in cells in absence of CPT | Potency, µM (titrated, usually from 46.2 µM), without a hit: top-dose activity change, negative = growth inhibition, most hits filed as inhibitors | DT40 Tdp1-/- hTDP1 cells, no CPT, ATP luminescence, 48 h | actives 15% (n = 420,000) | AID 686978, 2013; note: nearly all actives have a fitted effect of over 55% in size
#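 Cells were dispensed at 400 per well, compounds added by pin tool, plates incubated ≥48 hr at 37 °C, then CellTiter-Glo added for 30 min at room temperature before luminescence reading. Line: DT40 Tdp1-/- complemented with hTDP1; camptothecin omitted.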
# RORg inh = ROR gamma (mouse) transcription inhibition | P51450 | Drosophila S2 Gal4-RORgamma UAS-luciferase reporter, 20 h | Potency, µM (doses to about 53.6 µM), for the others: at the highest dose activity change, negative = inhibition, usual class: inhibitors | actives 5.4% (n = 310,000); note: nearly all actives have a fitted effect of over 60% in size
#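 Luminescence from a UAS-regulated Photinus luciferase reporter in stably transfected Drosophila Schneider cells is measured; decreased signal marks ROR gamma inhibition. Fusion expression is induced by 700 uM copper sulfate for 20 hr.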
# ALOX12 inh = inhibitors of human 12S-lipoxygenase ALOX12; AID 1671190; purified 12hLO, xylenol orange hydroperoxide absorbance; actives 1.1% (n = 580,000); Potency, µM (highest dose often 108 µM), inactives show top-dose activity change, negative = inhibition, actives largely listed as inhibitors; P18054
# Target sequence (P18054 whole entry, looked up): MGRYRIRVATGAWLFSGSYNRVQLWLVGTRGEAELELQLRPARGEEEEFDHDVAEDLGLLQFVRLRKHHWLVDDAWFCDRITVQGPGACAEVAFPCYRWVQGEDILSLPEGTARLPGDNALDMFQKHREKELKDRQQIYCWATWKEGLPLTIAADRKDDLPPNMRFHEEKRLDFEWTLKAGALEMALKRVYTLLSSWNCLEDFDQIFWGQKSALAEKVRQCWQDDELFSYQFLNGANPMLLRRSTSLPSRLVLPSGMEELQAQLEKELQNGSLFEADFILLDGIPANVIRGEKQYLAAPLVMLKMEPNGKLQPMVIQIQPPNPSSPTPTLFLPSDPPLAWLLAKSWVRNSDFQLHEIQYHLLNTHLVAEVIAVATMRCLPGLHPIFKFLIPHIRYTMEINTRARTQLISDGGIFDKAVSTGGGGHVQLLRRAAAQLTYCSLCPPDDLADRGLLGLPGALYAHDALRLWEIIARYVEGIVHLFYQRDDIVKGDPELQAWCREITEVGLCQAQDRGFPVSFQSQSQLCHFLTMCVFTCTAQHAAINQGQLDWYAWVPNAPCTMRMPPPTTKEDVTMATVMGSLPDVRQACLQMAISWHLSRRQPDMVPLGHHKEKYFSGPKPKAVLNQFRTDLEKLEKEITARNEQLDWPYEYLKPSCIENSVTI
#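 Purified human 12hLO (150 nM final) in 25 mM Hepes, 0.01% Triton X-100, pH 7.0 was preincubated 15 min at room temperature with compound. Then 40 uM arachidonic acid was added, 30 min. Hydroperoxide was read by Fe-XO absorbance ratio 573/405 nm.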
# ELG1 DNA repair = inhibitors of ELG1-dependent DNA repair in HEK293T cells; HEK293T ELG1-luciferase reporter, luminescence, 16 h; DNA damage induced by 5-fluorouridine; Potency, µM (titrated, usually from 46.1 µM), for the others: at the highest dose activity change, negative = inhibition, actives largely listed as inhibitors; actives 2.3% (n = 330,000); note: nearly all actives have a fitted effect of over 55% in size
#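 HEK293T cells expressing luciferase-tagged ELG1 (2,000/well) received 5-Fluorouridine plus compound or DMSO for 16 hr at 37 °C. Luciferase was read by ONE-Glo luminescence after 30 min at room temperature.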
# VP16 counter = inhibits Gal4-VP16 luciferase reporter, ROR gamma counter-screen; Drosophila S2 Gal4-VP16 UAS-luciferase, luminescence, 20 h; Potency, µM (doses to about 53.6 µM), without a hit: at the highest dose activity, negative = inhibition, actives largely listed as inhibitors; actives 3.5% (n = 310,000); AID 2546;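 note: Gal4-VP16 expression switched on by copper sulfate through the metallothionein promoter; nearly all actives have a fitted effect of over 50% in size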
# TDP1 cell CPT = growth inhibition of DT40 Tdp1-/-;hTDP1 cells with camptothecin (screen for TDP1 inhibitors). chicken DT40 Tdp1-/-;hTDP1 cells + 20 nM CPT, ATP luminescence, 48 h. Potency, µM (series often up to 46.2 µM), inactives show at the top dose activity change, negative = growth inhibition, actives largely listed as inhibitors. actives 12% (n = 420,000); note: nearly all actives have a fitted effect of over 55% in size
#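 Cell growth measured by CellTiter-Glo luminescence after a minimum 48 h, 37 C compound exposure with 20 nM CPT in Tdp1-knockout DT40 cells stably expressing hTDP1, seeded 400/well; qHTS titration format.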
# * = called active by the depositor; ? = inconclusive; / = no result shown; ! = not active in a repeat; [ ] = another dose, or the depositor's remark. An excerpt weighted towards active compounds, which were near 15% of everything screened. Calls come from the whole dose curve; as a rule, active = well fitted curve in the direction sought with a large enough effect; inconclusive = small, poorly fitted or top-dose-only effect, or another doubt; inactive = no such curve, though single readings can be large; an effect the other way counts as inactive or inconclusive. % is set by controls: 0 for no effect and ±100 for the full control effect; potency is the fitted concentration of half-maximal effect.
SMILES,DT40 TDP1 no CPT,RORg inh,ALOX12 inh,ELG1 DNA repair,VP16 counter,TDP1 cell CPT
O=C1N[C@H](Cc2ccccc2)C(=O)N2[C@@H]3[C@H](C[C@@H]12)c1ccccc1N3OOSc1ccccc1,18.4µM*,/,2.4%,/,/,16.4µM*
COc1cc(C)cc(CN2CC=C(c3ccccc3)CC2)c1O,?,11.2µM*,28.4%,-5.4%,?,16.4µM*
COC(=O)c1ccc(CN2CCN(Cc3ccccc3)CC2)cc1,-12.9%,-14.0%,?,?,-0.2%,-12.7%
Cc1ccccc1CS(=O)(=O)Cc1ccc(C(=O)N2CCC3(CC2)OCCO3)o1,-10.3%,7.5%,12.5%,-8.7%,-2.6%,1.1%
CCOC(=O)[C@]12Cc3c(cc(OC)c(OC)c3OC)[C@H]1N(Cc1ccccc1)C(=O)c1ccccc12,16.4µM*,/,-5.8%,/,/,?
O=[N+]([O-])c1ccc(N2CCCC(C(F)(F)F)C2)c2ccncc12 (stereo unspecified),9.2µM*,?,?,-25.5%,?,13µM*
O=C(Nc1ccc2n(c1=O)C[C@H]1C[C@@H]2CN(C(=O)c2ccccn2)C1)c1ccccc1,/,/,8.2%[176 µM],/,/,/
O=C(CN1CC=C(c2ccccc2)CC1)NC(=O)NC1CCCCC1,?,0.1%,-6.9%,3.4%,-15.3%,-18.5%
CCCCCn1c(=O)c(C(=O)Nc2ccccc2)c(O)c2ccccc21,5.17µM*,-19.9%,-2.3%,18.0%,1.2%,4.11µM*
NCCc1cccs1,/,/,79.1%,/,/,/
O=C(c1ccc(F)cc1)N1C[C@@H]2C[C@H](C1)c1ccc(C3CCCCC3)c(=O)n1C2,/,/,11.3%[176 µM],/,/,/
Cc1ccc(C)c(S(=O)(=O)N2[C@H]3CC[C@@H]2c2cnc(-c4ccc(F)cc4)nc2C3)c1,/,/,-16.9%,/,/,/
O=c1c2ccccc2nc(/C=C/c2ccc(F)cc2)n1-c1ccccn1,18.4µM*,7.2%,/,-11.2%,2.3%,?
C#CCOCCOCCOCCNc1nc(N2CCN(C(=O)CCCCCCCCCCNC(=O)[C@H]([C@@H](C)CC)n3cc(CCCCN=C(N)N)nn3)CC2)nc(N2CCN(C(=O)CCCCCCCCCCNC(=O)[C@H](CO)n3cc(CCCCCN)nn3)CC2)n1,20.6µM*,/,/,?,/,14.6µM*
O=C([C@H]1CN2CCC1C[C@@H]2Cn1cc(CSc2ccccc2)nn1)N1CCOCC1 (stereo partly specified),/,/,14.6%[176 µM],/,/,/
Cc1cnc(SCc2ccccn2)nc1C1CCCN(C(=O)c2cccc(-c3cccc(F)c3)c2)C1 (stereo unspecified),16.4µM*,/,?,/,/,-6.8%[9.04 µM]
CCC1c2cccn2-c2ccccc2CN1C(=O)Nc1ccc(F)cc1F (stereo unspecified),/,/,-11.3%,/,/,/
CCN(CC)c1ccc(/C=C2\C(=O)NC(=O)N(Cc3ccco3)C2=O)cc1,-27.6%,?,44.7µM*,?,0.9%,0.9%
O=C(c1cc(C(=O)NCc2ccccc2)c(=O)n(Cc2ccccc2)c1)c1cc(Cl)ccc1O,8.2µM*,?,?,?,-9.2%,7.31µM*
Cc1ccccc1C(=O)Nc1ccc2nc(SCC(=O)N(C)c3ccccc3)sc2c1,14.6µM*,/,-2.1%,/,/,?
COC(=O)C[C@](O)(CCCC(C)(C)O)C(=O)O[C@@H]1C(OC)=CC23CCCN2CCc2cc4c(cc2[C@H]13)OCO4 (stereo partly specified),0.0094µM*,/,/,/,/,0.0133µM*
O=[N+]([O-])c1ccc(NCc2ccc(Cl)cc2)c2ccncc12,20.6µM*,-21.3%,0.0%,-7.3%,11.2µM*,23.1µM*
CC(=O)OC1CC(OC2C(O)CC(OC3C(O)CC(OC4CC(O)C5(C)C(CC[C@@H]6[C@@H]5CCC5(C)C(C7=CC(=O)OC7)CCC65O)C4)OC3C)OC2C)OC(C)C1O (stereo partly specified),/,/,4.6%,/,/,/
Cn1nc(C2CCCCC2)cc1[C@H]1CN2CC[C@H]1C[C@@H]2CNS(C)(=O)=O,/,/,29.9%[176 µM],/,/,/
CC(Cc1ccccc1)NC(=O)C(c1ccc(N)cc1)c1ccc(N)cc1 (stereo unspecified),?,13.5%,-0.2%,-1.1%,-0.3%,11.6µM*
SMILES,DT40 TDP1 no CPT,RORg inh,ALOX12 inh,ELG1 DNA repair,VP16 counter,TDP1 cell CPT
COc1ccc(C(C)=O)cc1CN1CC=C(c2ccccc2)CC1,?,-30.4%,/,0.8%,2.1%,?
CCOC(=O)[C@]12Cc3cc4ccccc4cc3[C@H]1N(Cc1ccccc1)C(=O)c1ccccc12,20.6µM*,/,?,/,/,16.4µM*
O=C(CCN1CC2CCC(CC2)C1)c1cccs1,4.11µM*,/,-11.5%,/,/,2.06µM*
Nc1nc(CN2CCN(C(=O)COc3cccc(F)c3)CC2)nc2ccccc12,/,/,0.4%,/,/,/
CC1CCN(C[C@H]2CN3CC[C@H]2C[C@@H]3CNC(=O)c2ccc(N(C)C)cc2)CC1,/,/,1.0%[176 µM],/,/,/
COc1ccc(-n2nc(C(=O)NCC(=O)N3CCC4(CC3)OCCO4)c3ccccc3c2=O)c(OC)c1,-17.9%,6.31µM*,?,?,10µM*,-12.0%
CNC(=O)Oc1c(C)[nH]ccc1=O,-0.1%,/,13.5%,/,/,0.7%
CCOC(=O)C1=CC(=C2C(=O)N(CC)C(=S)N(CC)C2=O)c2ccccc2O1,-9.4%,5.1%,17.8µM*,2.1%,-4.2%,1.4%
CCCCCc1cc(O)c2c(c1)OC(C)(C)[C@@H]1CCC(C(=O)O)=C[C@H]21,/,29.0%,/,/,?,/
CCCCCC[C@H]1C(=O)O[C@H](C)[C@H](NC(=O)c2cccc(NC=O)c2O)C(=O)O[C@@H](C)[C@@H]1OC(=O)CC(C)C,0.0188µM*,?,-11.6%[57.4 µM],/,2.0%,0.0168µM*
CC[C@]1(O)CC(O[C@@H]2CC(N(C)C)C(O)C(C)O2)c2c(cc3c(c2O)C(=O)c2c(O)cccc2C3=O)C1C(=O)OC (stereo partly specified),0.581µM*,2.24µM*,/,/,4.47µM*,0.82µM*
O=C(OCc1c(-c2ccccc2)ncc2ccccc12)c1ccc(C(F)(F)F)cc1,5.8µM*,/,-14.6%,?,/,?
COc1cc2c(cc1Oc1cccc(N(C)C)c1)NC(=O)C21CCN(Cc2ccccc2)CC1,/,/,89.1µM*,/,/,/
O=c1c2ccccc2[nH]c(=S)n1-c1ccc(Br)cc1,-17.1%,0.891µM*,0.3%,?,1.41µM*,-13.6%
O=C(CNC(=O)c1cccs1)OCC(=O)c1ccc([N+](=O)[O-])cc1,?,-8.9%,-12.1%,-15.0%,-7.8%,16.4µM*
